# Bioassay records as filed in PubChem BioAssay.
# Mac1 fbg enh – enhancers of human CD11b/CD18 binding to fibrinogen; P05107+P11215; K562 CD11b/CD18 adhesion to fibrinogen, ATPlite luminescence; activation, % at 10 µM; 93,000 compounds, 0.07% hits;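 active = 10 µM primary screen giving 50% or more activity, confirmed by 40% or more on retest at that dose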
# CYP2C9 inh – human CYP2C9 inhibition. inhibition, % at 5 µM. CYP2C9 Supersomes, luciferin-H conversion, luminescence. 96,000 compounds, 20% hits. P11712;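 active = blocking of liver enzyme CYP2C9 beyond about 50% at 5 µM, limit read from the data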
# CYP2C9 act – CYP2C9 (human) activation; recombinant CYP2C9, luciferin-H conversion, luminescence; stronger effect = higher value; factor 1 = untreated enzyme, 0 = blocked; activation factor at 5 µM; 96,000 compounds, 1.4% hits;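 active = activation factor of 2 or more for CYP2C9 at a 5 µM dose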;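 also: 0 = sulfaphenazole-blocked wells and 1 = vehicle-only wells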
# Mac1 fbg inh – CD11b/CD18-fibrinogen binding inhibition; inhibition, % at 10 µM; K562 CD11b/CD18 adhesion to fibrinogen, ATPlite luminescence; Mn2+ added to activate the integrin; P05107+P11215; 93,000 compounds, 0.54% hits;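 active = primary inhibition of 50% or more at 10 µM, then 40% or more on retest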
# CYP2C19 inh – human CYP2C19 inhibition; CYP2C19 Supersomes, luciferin-H EGE luminescence, 30 min; 96,000 compounds, 21% hits; P33261; AID 778; inhibition, % at 5 µM;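 active = CYP2C19 inhibition above a set limit at 5 µM in the primary screen, cut at about 50% in these data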;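 also: plate controls were negative control wells for no effect and 2.5 mM tranylcypromine positive control for full effect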
# Target sequence (P33261 whole entry, looked up): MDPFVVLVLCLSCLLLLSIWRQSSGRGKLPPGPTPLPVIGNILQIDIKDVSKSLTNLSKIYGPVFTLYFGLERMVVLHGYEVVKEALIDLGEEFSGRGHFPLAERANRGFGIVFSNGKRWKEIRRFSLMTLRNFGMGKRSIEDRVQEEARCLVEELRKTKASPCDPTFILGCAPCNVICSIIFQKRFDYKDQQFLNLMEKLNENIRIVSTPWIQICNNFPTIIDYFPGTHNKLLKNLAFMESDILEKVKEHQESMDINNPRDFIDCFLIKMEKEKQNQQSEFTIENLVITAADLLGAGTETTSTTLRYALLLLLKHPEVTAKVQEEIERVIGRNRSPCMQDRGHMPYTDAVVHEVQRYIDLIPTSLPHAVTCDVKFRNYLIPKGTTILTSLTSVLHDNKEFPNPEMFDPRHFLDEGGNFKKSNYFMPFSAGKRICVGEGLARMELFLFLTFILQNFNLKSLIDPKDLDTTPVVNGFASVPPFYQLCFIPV
# CYP2C19 activ – activators of human cytochrome P450 2C19. P33261. recombinant CYP2C19, luciferin-H EGE luminescence; stronger effect = higher value; 0 = fully inhibited enzyme, 1 = untreated enzyme. activation factor at 5 µM. 96,000 tested, under 10 active. AID 1025;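 active = activation factor of at least 2 at 5 µM in the primary screen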;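 also: 0 = wells with 2.5 mM tranylcypromine and 1 = vehicle-only wells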
# * marks the source's active call; other numbers are inactive results; . = no result shown. Hits are enriched below; roughly 28% of the tested compounds scored in any of these assays.
SMILES,Mac1 fbg enh,CYP2C9 inh,CYP2C9 act,Mac1 fbg inh,CYP2C19 inh,CYP2C19 activ
COc1ccc(NC(=O)C(C)N(c2ccc(C)cc2)S(C)(=O)=O)cc1 (centres undefined),2,74*,0.3,-50,90*,0.1
Cc1ccc2sc(-c3ccc(NC(=O)CCN4C(=O)c5ccccc5C4=O)cc3)nc2c1,52,.,.,5,.,.
Cc1ccc(CN(Cc2cccnc2)C(=O)CN2C(=O)COc3ccccc32)o1,-2,67*,0.3,2,95*,0
CCNC(=S)NNC(=O)c1cccc(Br)c1,.,1,1,.,18,0.8
Cc1ccc(NCc2nnc(SCC(=O)NCc3ccco3)n2CC2CCCO2)cc1Cl (centres undefined),4,56*,0.4,-14,41,0.6
Cc1cc(C(F)(F)F)nc(SCC(=O)Nc2cc(C)on2)n1,-7,0,1,-13,52*,0.5
COCCNC(=O)c1onc(CSc2ccc(C)c(C)c2)c1C(=O)O,.,24,0.8,.,33,0.7
Cc1cn(C(=O)CN2C(=O)c3ccccc3C2=O)c(C)n1,-1,-7,1.1,-5,-11,1.1
CC12CCC(C(=O)NCc3ccc4c(c3)OCO4)(C(=O)C1=O)C2(C)C (centres undefined),-2,30,0.7,-20,56*,0.4
O=C(O)CNC1=NCCC1,-3,-15,1.1,15,-20,1.2
COc1ccnc(NCc2ccc(Cl)cc2)c1C#N,-6,30,0.7,-4,100*,0
CCCOc1ccc(C(=O)Nn2c(C)nc3ccccc3c2=O)cc1,1,46,0.5,0,3,1
COc1ccc(-n2c(=O)c3ccccc3c3ccccc3c2=O)cc1,1,.,.,-2,.,.
CSc1ccccc1NC(=O)Cn1c(-c2cscn2)nc2ccccc21,3,78*,0.2,-18,98*,0
O=S(=O)(c1ccc(Cl)cc1)N1CCC(O)(c2cccnc2)CC1,1,-77,1.8,-42,57*,0.4
CC(C)CNC(=S)Nc1ccc(Oc2ccccc2)cc1,-8,.,.,95,.,.
O=C1N/C(=N/N=C/c2ccccc2)SC1(c1ccccc1)c1ccccc1,4,94*,0.1,-8,20,0.8
Cc1ccc(NC(=O)NC(=O)CSc2nnc(-c3ccc(Cl)cc3Cl)n2N)c(C)c1,-2,.,.,29,.,.
O=C(Nc1nnc(Cc2ccc(Cl)cc2)s1)c1ccco1,-1,63*,0.4,-3,18,0.8
CCNc1ccc(C(=O)OCC)cc1NC(=O)c1cccc(N(C)C)c1,0,50*,0.5,18,28,0.7
CCC1(CC)NC(=O)NC1=O,0,-7,1.1,-13,-13,1.1
Cc1nc(N2CCN(C(=O)c3ccco3)CC2)c2c3c(sc2n1)CCC3,-2,86*,0.1,11,86*,0.1
CCC(=O)N1CCc2cc(S(=O)(=O)CCC(=O)NCCc3ccccc3)ccc21,0,50*,0.5,7,35,0.7
COC(=O)c1ccccc1NC(=O)Cn1cnc2cc(C)c(C)cc21,1,16,0.8,8,42,0.6
COc1ccc(CCNS(=O)(=O)c2ccc(S(=O)(=O)N3CCCC3)cc2)cc1OC,-2,57*,0.4,-14,36,0.6
SMILES,Mac1 fbg enh,CYP2C9 inh,CYP2C9 act,Mac1 fbg inh,CYP2C19 inh,CYP2C19 activ
CCOc1ccc(CCNC(=O)CN2CCN(Cc3ccccc3C)C2=O)cc1OCC,-1,36,0.6,-6,36,0.6
CCOc1ccc(S(=O)(=O)Nc2cccnc2)cc1,-2,66*,0.3,-10,94*,0.1
CSc1ncccc1C(=O)OCC(=O)NC(=O)NCCC(C)C,2,-22,1.2,-5,16,0.8
CC(=O)Nc1cccc(-c2csc(NCc3ccco3)n2)c1,7,39,0.6,-9,48,0.5
COc1ccc(CCNC(=O)C2(C)CCC(=O)N2Cc2ccc3c(c2)OCO3)cc1OC (centres undefined),0,-1,1,2,54*,0.5
O=C(CNc1c(Br)cc(Br)cc1Br)NN=C1CCCCC1,59,.,.,-10,.,.
Cc1cccc(C)c1OCC(O)CNC(C)(C)C (centres undefined),.,-15,1.1,.,-5,1
O=C(CN1CCN(CCC(=O)Nc2ccccc2F)CC1)Nc1ccc(Cl)cc1,-4,46,0.5,3,23,0.8
Nn1c(Cc2ccccc2F)nnc1SCn1nnc2ccccc2c1=O,-2,26,0.7,2,64*,0.4
CC(C)Cc1nc2oc3c(N4CCN(CCO)CC4)ncnc3c2c2c1CCCC2,.,67*,0.3,.,60*,0.4
COc1cc(S(=O)(=O)NCCc2ccc3c(c2)OCO3)ccc1-n1cnnn1,4,87*,0.1,14,96*,0
CCC(C)(C)n1nnnc1CN1CCN(c2nc3cc(OC)ccc3cc2C#N)CC1,0,5,0.9,-4,30,0.7
CCOC(=O)CN(C(=O)CSc1nnc(-c2ccc(OC)c(OC)c2)o1)c1ccc(F)cc1,0,38,0.6,35,13,0.9
Cc1ccc(CNC(=O)CCCOc2cc(=O)n(C)c3ccccc23)o1,-5,-26,1.3,-4,8,0.9
Cc1nn(Cc2ccccc2)c(N)c1C#N,0,1,1,-7,15,0.9
Nn1c(SCc2nc3ccccc3[nH]2)nnc1-c1ccccc1,.,-36,1.4,.,14,0.9
COc1ccc(CNCCC(c2ccccc2)c2ccc3c(c2)OCO3)cc1 (centres undefined),.,6,0.9,.,79*,0.2
O=C1C2C3C=CC(C3=C(c3ccccc3)c3ccccc3)C2C(=O)N1Cc1ccccc1 (centres undefined),2,-14,1.1,-22,54*,0.5
O=C(CSc1nccn1-c1ccccc1)Nc1ccc2c(c1)OCO2,0,74*,0.3,-21,87*,0.1
COc1ccccc1N1CCN(C(c2cc3cc(C)ccc3[nH]c2=O)c2nnnn2C2CCCC2)CC1 (centres undefined),-4,-18,1.2,-6,24,0.8
O=C1CCCCCCC1Sc1ccccc1[N+](=O)[O-] (centres undefined),4,-16,1.2,-17,50*,0.5
CC(Sc1nncn1C)C(=O)Nc1nnc(-c2ccccc2)s1 (centres undefined),1,51*,0.5,-18,12,0.9
CCOC(=O)c1c(NC(NC(C)=O)C(Cl)(Cl)Cl)sc(C(C)=O)c1C (centres undefined),.,54*,0.5,.,38,0.6
